Data taken from PMC7862700, “An all-to-all approach to the identification of sequence-specific readers for epigenetic DNA modifications on cytosine”.

What was measured:
Experiment in all cases: DAPPL (digital affinity profiling via proximity ligation, sequencing); 10 mM Tris-HCl pH 7.5, 50 mM NaCl, 1 mM DTT, 4% glycerol, room temperature, 30 min; GST-TFs on glutathione beads, 16-mer random dsDNA library, 0.1% formaldehyde crosslink after washing; high values mean tight binding
Details in all cases: protein: recombinant; tags: N-terminal GST; dsDNA, one strand shown
[1] = molecular target: T1, ERF (Homo sapiens, UniProt P50548 1-548)
T1 sequence: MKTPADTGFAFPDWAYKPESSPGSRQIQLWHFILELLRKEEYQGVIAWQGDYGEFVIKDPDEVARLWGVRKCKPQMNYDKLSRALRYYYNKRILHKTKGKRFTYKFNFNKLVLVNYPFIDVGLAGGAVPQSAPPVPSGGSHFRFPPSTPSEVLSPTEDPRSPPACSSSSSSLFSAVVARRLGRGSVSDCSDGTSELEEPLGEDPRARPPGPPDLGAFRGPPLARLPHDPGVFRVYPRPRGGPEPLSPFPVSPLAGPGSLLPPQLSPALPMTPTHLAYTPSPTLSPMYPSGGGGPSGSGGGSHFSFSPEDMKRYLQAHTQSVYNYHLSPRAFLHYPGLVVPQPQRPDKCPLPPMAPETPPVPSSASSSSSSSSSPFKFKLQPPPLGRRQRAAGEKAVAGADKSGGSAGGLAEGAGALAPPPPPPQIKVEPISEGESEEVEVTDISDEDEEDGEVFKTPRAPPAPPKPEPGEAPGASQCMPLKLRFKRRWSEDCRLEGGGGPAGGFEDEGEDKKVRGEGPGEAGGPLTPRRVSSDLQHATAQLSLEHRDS
Procedure, shortened: (§1)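 Sequencing on an Illumina NextSeq500 followed washing, crosslinking with 0.1% formaldehyde, proximity ligation (BsaI/T4 ligase, 1 h, 37 °C) and PCR amplification of pools that had been incubated for 30 min at room temperature with 200 nmole of a random double-stranded 16-mer DNA library in Tris/NaCl/DTT/glycerol buffer. Each pool held DNA-barcoded human transcription factors, expressed in yeast as GST fusions and captured on glutathione beads, plus a tag-only sample. Binding signal is a hexamer's read frequency for a factor divided by its frequency in the tag-only sample.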

[2] = molecular target: T2, ETV3L (Homo sapiens, UniProt Q6ZN32 1-361)
T2 sequence: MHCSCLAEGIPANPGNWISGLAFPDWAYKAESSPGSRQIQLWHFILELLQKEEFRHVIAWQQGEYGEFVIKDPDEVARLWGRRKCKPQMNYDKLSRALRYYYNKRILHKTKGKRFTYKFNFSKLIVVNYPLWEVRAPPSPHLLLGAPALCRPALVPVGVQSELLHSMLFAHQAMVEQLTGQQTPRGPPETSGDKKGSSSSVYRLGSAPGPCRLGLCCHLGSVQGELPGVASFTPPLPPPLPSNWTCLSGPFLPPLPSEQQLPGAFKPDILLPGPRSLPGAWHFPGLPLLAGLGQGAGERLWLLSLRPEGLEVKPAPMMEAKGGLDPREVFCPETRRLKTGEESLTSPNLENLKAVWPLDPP
Procedure, shortened: as §1

[3] = molecular target: T3, ETS2 (Homo sapiens, UniProt P15036 1-469)
T3 sequence: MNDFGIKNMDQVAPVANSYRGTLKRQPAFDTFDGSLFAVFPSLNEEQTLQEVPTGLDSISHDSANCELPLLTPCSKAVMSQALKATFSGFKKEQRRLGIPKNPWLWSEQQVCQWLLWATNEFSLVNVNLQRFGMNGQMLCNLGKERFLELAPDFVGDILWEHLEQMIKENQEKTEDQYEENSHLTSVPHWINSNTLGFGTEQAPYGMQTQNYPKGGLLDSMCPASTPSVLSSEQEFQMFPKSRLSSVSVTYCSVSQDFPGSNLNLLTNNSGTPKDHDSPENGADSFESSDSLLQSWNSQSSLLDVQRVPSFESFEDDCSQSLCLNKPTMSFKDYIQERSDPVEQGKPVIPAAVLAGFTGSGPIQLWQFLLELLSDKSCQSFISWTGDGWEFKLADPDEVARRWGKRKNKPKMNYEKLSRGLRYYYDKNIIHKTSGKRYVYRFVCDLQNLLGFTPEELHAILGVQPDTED
Procedure, shortened: as §1

[4] = molecular target: T4, SPDEF (Homo sapiens, UniProt O95238 1-335)
T4 sequence: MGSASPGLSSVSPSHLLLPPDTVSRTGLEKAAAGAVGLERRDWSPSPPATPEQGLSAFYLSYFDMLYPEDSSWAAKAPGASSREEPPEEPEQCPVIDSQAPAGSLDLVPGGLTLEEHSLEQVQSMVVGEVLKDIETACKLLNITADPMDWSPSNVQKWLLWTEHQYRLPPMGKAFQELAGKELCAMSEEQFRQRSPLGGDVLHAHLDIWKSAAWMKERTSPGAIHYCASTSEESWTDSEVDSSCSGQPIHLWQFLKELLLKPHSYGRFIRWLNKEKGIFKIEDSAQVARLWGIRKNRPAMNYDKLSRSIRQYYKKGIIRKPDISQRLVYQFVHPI
Procedure, shortened: as §1

[5] = molecular target: T5, ETV7 (Homo sapiens, UniProt Q9Y603 1-341)
T5 sequence: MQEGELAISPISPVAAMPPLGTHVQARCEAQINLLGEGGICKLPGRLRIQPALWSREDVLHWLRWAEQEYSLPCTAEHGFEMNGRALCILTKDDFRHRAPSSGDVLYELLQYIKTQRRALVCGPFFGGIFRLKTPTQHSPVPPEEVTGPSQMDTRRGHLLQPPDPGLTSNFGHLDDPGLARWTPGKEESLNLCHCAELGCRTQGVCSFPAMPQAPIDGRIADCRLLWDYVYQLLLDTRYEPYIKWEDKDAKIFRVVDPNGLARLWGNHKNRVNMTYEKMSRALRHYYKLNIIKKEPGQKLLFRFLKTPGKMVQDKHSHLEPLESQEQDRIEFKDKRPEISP
Procedure, shortened: as §1

[6] = molecular target: T6, ELF5 (Homo sapiens, UniProt Q9UKW6-2 1-255)
T6 sequence: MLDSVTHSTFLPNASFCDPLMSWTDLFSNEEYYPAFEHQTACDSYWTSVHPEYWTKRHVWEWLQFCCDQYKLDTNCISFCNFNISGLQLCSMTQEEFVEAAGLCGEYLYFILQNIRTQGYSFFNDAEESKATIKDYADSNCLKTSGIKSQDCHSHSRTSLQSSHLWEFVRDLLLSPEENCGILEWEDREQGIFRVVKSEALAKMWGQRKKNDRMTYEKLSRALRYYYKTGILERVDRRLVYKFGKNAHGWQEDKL
Procedure, shortened: as §1

[7] = molecular target: T7, ETV3 (Homo sapiens, UniProt P41162-2 1-143)
T7 sequence: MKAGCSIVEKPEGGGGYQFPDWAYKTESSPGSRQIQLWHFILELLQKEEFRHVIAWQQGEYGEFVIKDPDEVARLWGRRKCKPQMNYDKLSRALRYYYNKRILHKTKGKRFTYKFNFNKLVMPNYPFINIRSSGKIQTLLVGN
Procedure, shortened: as §1

[8] = molecular target: ETV6 (Homo sapiens, UniProt P41212 1-452)
Sequence of ETV6 (P41212 whole entry): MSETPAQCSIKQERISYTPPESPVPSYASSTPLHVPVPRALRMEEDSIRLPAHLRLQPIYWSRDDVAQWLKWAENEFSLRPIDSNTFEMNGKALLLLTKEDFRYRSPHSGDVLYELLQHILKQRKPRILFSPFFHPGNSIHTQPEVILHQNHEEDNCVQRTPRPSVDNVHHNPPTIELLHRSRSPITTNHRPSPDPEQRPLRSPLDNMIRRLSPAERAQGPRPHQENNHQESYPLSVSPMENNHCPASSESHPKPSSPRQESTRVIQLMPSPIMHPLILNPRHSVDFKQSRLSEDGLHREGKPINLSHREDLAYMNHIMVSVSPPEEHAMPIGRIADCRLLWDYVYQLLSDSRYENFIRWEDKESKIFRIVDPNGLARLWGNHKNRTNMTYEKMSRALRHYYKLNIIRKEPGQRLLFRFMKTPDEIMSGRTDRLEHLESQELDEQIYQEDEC
Procedure, shortened: as §1

Sequence	binding signal [1]	binding signal [2]	binding signal [3]	binding signal [4]	binding signal [5]	binding signal [6]	binding signal [7]	binding signal [8]
TCCTCT	1.68 fold enrichment (6-mer frequency, TF over GST control)	1.74 fold enrichment (6-mer frequency, TF over GST control)	1.67 fold enrichment (6-mer frequency, TF over GST control)	1.58 fold enrichment (6-mer frequency, TF over GST control)	1.67 fold enrichment (6-mer frequency, TF over GST control)	2.15 fold enrichment (6-mer frequency, TF over GST control)	1.63 fold enrichment (6-mer frequency, TF over GST control)	1.64 fold enrichment (6-mer frequency, TF over GST control)
TTCACC	1.41 fold enrichment (6-mer frequency, TF over GST control)	1.32 fold enrichment (6-mer frequency, TF over GST control)	1.35 fold enrichment (6-mer frequency, TF over GST control)	1.32 fold enrichment (6-mer frequency, TF over GST control)	1.3 fold enrichment (6-mer frequency, TF over GST control)	1.32 fold enrichment (6-mer frequency, TF over GST control)	1.48 fold enrichment (6-mer frequency, TF over GST control)	1.35 fold enrichment (6-mer frequency, TF over GST control)
CCTTTG	1.24 fold enrichment (6-mer frequency, TF over GST control)	1.32 fold enrichment (6-mer frequency, TF over GST control)	1.32 fold enrichment (6-mer frequency, TF over GST control)	1.22 fold enrichment (6-mer frequency, TF over GST control)	1.33 fold enrichment (6-mer frequency, TF over GST control)	1.31 fold enrichment (6-mer frequency, TF over GST control)	1.34 fold enrichment (6-mer frequency, TF over GST control)	1.17 fold enrichment (6-mer frequency, TF over GST control)
TCCCCA	1.32 fold enrichment (6-mer frequency, TF over GST control)	1.41 fold enrichment (6-mer frequency, TF over GST control)	1.38 fold enrichment (6-mer frequency, TF over GST control)	1.3 fold enrichment (6-mer frequency, TF over GST control)	1.12 fold enrichment (6-mer frequency, TF over GST control)	1.46 fold enrichment (6-mer frequency, TF over GST control)	1.36 fold enrichment (6-mer frequency, TF over GST control)	1.26 fold enrichment (6-mer frequency, TF over GST control)
GATGAA	1.17 fold enrichment (6-mer frequency, TF over GST control)	1.25 fold enrichment (6-mer frequency, TF over GST control)	1.19 fold enrichment (6-mer frequency, TF over GST control)	1.15 fold enrichment (6-mer frequency, TF over GST control)	1.24 fold enrichment (6-mer frequency, TF over GST control)	1.17 fold enrichment (6-mer frequency, TF over GST control)	1.11 fold enrichment (6-mer frequency, TF over GST control)	1.18 fold enrichment (6-mer frequency, TF over GST control)
TCCCGA	1.34 fold enrichment (6-mer frequency, TF over GST control)	1.21 fold enrichment (6-mer frequency, TF over GST control)	1.29 fold enrichment (6-mer frequency, TF over GST control)	1.37 fold enrichment (6-mer frequency, TF over GST control)	1.35 fold enrichment (6-mer frequency, TF over GST control)	1.52 fold enrichment (6-mer frequency, TF over GST control)	1.26 fold enrichment (6-mer frequency, TF over GST control)	1.22 fold enrichment (6-mer frequency, TF over GST control)
TGCACC	1.21 fold enrichment (6-mer frequency, TF over GST control)	1.21 fold enrichment (6-mer frequency, TF over GST control)	1.08 fold enrichment (6-mer frequency, TF over GST control)	1.2 fold enrichment (6-mer frequency, TF over GST control)	1.02 fold enrichment (6-mer frequency, TF over GST control)	1.16 fold enrichment (6-mer frequency, TF over GST control)	1.24 fold enrichment (6-mer frequency, TF over GST control)	1.19 fold enrichment (6-mer frequency, TF over GST control)
ACGTTA	1.17 fold enrichment (6-mer frequency, TF over GST control)	1.12 fold enrichment (6-mer frequency, TF over GST control)	1.15 fold enrichment (6-mer frequency, TF over GST control)	1.06 fold enrichment (6-mer frequency, TF over GST control)	1.09 fold enrichment (6-mer frequency, TF over GST control)	1.06 fold enrichment (6-mer frequency, TF over GST control)	1.16 fold enrichment (6-mer frequency, TF over GST control)	1.12 fold enrichment (6-mer frequency, TF over GST control)
GTTTGA	1.23 fold enrichment (6-mer frequency, TF over GST control)	1.11 fold enrichment (6-mer frequency, TF over GST control)	1.26 fold enrichment (6-mer frequency, TF over GST control)	1.11 fold enrichment (6-mer frequency, TF over GST control)	1.24 fold enrichment (6-mer frequency, TF over GST control)	1.17 fold enrichment (6-mer frequency, TF over GST control)	1.24 fold enrichment (6-mer frequency, TF over GST control)	1.28 fold enrichment (6-mer frequency, TF over GST control)
AATATT	1.22 fold enrichment (6-mer frequency, TF over GST control)	1.36 fold enrichment (6-mer frequency, TF over GST control)	1.34 fold enrichment (6-mer frequency, TF over GST control)	1.25 fold enrichment (6-mer frequency, TF over GST control)	1.43 fold enrichment (6-mer frequency, TF over GST control)	1.38 fold enrichment (6-mer frequency, TF over GST control)	1.37 fold enrichment (6-mer frequency, TF over GST control)	1.46 fold enrichment (6-mer frequency, TF over GST control)
AAAGGT	1.07 fold enrichment (6-mer frequency, TF over GST control)	1.03 fold enrichment (6-mer frequency, TF over GST control)	1.04 fold enrichment (6-mer frequency, TF over GST control)	1.11 fold enrichment (6-mer frequency, TF over GST control)	1.07 fold enrichment (6-mer frequency, TF over GST control)	1.01 fold enrichment (6-mer frequency, TF over GST control)	1.05 fold enrichment (6-mer frequency, TF over GST control)	1.11 fold enrichment (6-mer frequency, TF over GST control)
TCCATC	1.17 fold enrichment (6-mer frequency, TF over GST control)	1.31 fold enrichment (6-mer frequency, TF over GST control)	1.2 fold enrichment (6-mer frequency, TF over GST control)	1.3 fold enrichment (6-mer frequency, TF over GST control)	1.2 fold enrichment (6-mer frequency, TF over GST control)	1.17 fold enrichment (6-mer frequency, TF over GST control)	1.22 fold enrichment (6-mer frequency, TF over GST control)	1.13 fold enrichment (6-mer frequency, TF over GST control)
CGATAA	1.11 fold enrichment (6-mer frequency, TF over GST control)	1.09 fold enrichment (6-mer frequency, TF over GST control)	1.14 fold enrichment (6-mer frequency, TF over GST control)	1.02 fold enrichment (6-mer frequency, TF over GST control)	1.08 fold enrichment (6-mer frequency, TF over GST control)	1.03 fold enrichment (6-mer frequency, TF over GST control)	1.06 fold enrichment (6-mer frequency, TF over GST control)	1.09 fold enrichment (6-mer frequency, TF over GST control)
CGTATG	1.02 fold enrichment (6-mer frequency, TF over GST control)	1.07 fold enrichment (6-mer frequency, TF over GST control)	1.11 fold enrichment (6-mer frequency, TF over GST control)	1.05 fold enrichment (6-mer frequency, TF over GST control)	1.03 fold enrichment (6-mer frequency, TF over GST control)	1.04 fold enrichment (6-mer frequency, TF over GST control)	1.13 fold enrichment (6-mer frequency, TF over GST control)	1.02 fold enrichment (6-mer frequency, TF over GST control)
CCGGAC	1.4 fold enrichment (6-mer frequency, TF over GST control)	1.48 fold enrichment (6-mer frequency, TF over GST control)	1.52 fold enrichment (6-mer frequency, TF over GST control)	2.1 fold enrichment (6-mer frequency, TF over GST control)	1.39 fold enrichment (6-mer frequency, TF over GST control)	1.77 fold enrichment (6-mer frequency, TF over GST control)	1.6 fold enrichment (6-mer frequency, TF over GST control)	1.41 fold enrichment (6-mer frequency, TF over GST control)
